Reference: ChEMBL document CHEMBL3988442, “University of Dundee, Small-Polar-MMV Screening Library” (2021)
For some assays here: Measured potencies and affinities stand elsewhere.

Assays:
Parameters in all cases: scale not given: direction of the effect not stated beside the values
[1] = biological target: Protein translocase subunit SecA (Escherichia coli (strain K12)) (UniProt P10408); experiment: Assay to Identify E. coli SecA ATPase Inhibitors; format: functional; settings: 30 µM
[2] = biological target: T1, Ubiquitin-activating enzyme e1, putative (Leishmania donovani (strain BPK282A1)) (UniProt E9BSI1); experiment: Leishmania donovani Ubiquitin Activating Enzyme (LdE1); format: functional; settings: 30 µM
T1 sequence (whole entry): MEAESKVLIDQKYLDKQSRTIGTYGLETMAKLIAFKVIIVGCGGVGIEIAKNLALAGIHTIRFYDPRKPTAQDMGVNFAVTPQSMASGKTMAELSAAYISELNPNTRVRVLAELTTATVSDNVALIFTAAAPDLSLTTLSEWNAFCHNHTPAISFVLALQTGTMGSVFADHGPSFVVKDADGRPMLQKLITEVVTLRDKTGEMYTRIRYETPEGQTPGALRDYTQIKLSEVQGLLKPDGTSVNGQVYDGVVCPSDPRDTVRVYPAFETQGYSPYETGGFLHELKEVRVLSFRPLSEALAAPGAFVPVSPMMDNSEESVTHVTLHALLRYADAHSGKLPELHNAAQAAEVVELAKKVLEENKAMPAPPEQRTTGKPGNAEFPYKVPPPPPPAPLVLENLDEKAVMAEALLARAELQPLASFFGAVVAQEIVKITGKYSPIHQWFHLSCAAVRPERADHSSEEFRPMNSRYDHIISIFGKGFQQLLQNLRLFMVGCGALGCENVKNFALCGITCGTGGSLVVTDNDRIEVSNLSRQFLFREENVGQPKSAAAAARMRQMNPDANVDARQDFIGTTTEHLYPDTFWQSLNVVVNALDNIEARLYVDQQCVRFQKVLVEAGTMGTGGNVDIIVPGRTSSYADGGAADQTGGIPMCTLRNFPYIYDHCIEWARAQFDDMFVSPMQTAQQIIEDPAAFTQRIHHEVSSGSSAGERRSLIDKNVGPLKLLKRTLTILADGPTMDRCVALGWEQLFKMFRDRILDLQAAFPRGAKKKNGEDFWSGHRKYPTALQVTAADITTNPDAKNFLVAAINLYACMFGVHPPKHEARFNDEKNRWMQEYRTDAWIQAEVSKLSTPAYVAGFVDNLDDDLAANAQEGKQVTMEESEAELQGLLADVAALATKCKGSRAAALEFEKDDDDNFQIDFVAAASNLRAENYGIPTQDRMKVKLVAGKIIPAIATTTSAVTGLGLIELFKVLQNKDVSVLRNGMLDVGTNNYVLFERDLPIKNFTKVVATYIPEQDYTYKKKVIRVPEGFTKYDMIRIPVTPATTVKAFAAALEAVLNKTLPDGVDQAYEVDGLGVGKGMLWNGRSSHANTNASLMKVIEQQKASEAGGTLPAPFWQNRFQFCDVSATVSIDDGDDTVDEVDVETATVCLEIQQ

[3] = biological target: AMP-activated protein kinase, AMPK (Homo sapiens) (UniProt P54646+O43741+P54619+Q9UGJ0+Q9Y478+Q13131+Q9UGI9); experiment: AMP-dependent Kinase enzyme assay. An in vitro enzyme assay that detects ADP turnover that is directly proportional to AMPK activity. This uses naive AMPK that is activated during the assay with MK-8722; format: functional; settings: 30 µM
[4] = biological target: Sialic acid-binding Ig-like lectin 9 (Homo sapiens) (UniProt Q9Y336); experiment: Hs-Siglec9 ALPHAscreen SOP 20170721; settings: 10 µM
Trypanosoma cruzi = experiment: Trypanosoma cruzi phosphomannomutase and mannose-1-phosphate guanylyltransferase assay; format: functional; settings: 10 µM
[5] = biological target: T2, Arginase-2, mitochondrial (Homo sapiens) (UniProt P78540); experiment: in vitro enzyme assay to detect the production of urea directly proportional to the activity of Arginase II; format: functional; settings: 33.3 µM; further: in the data most compounds retested in dose-response had high values
T2 sequence (whole entry): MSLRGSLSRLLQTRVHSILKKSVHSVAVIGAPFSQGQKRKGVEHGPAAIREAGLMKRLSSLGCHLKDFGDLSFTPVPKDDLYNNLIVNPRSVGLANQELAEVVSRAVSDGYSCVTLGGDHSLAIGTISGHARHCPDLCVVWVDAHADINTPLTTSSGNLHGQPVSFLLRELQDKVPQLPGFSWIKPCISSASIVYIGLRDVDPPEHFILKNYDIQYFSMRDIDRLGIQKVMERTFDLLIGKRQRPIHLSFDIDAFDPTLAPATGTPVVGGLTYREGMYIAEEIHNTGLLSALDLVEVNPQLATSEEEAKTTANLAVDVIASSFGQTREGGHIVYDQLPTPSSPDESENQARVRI

[6] = biological target: T3, Proteasome subunit beta (Trypanosoma cruzi) (UniProt O96673); experiment: Trypanosoma cruzi proteasome chymotrypsin-like activity (TcProtChymo) assay.; further: in the data most compounds retested in dose-response had high values; format: functional; settings: 9.37 µM
T3 sequence (whole entry): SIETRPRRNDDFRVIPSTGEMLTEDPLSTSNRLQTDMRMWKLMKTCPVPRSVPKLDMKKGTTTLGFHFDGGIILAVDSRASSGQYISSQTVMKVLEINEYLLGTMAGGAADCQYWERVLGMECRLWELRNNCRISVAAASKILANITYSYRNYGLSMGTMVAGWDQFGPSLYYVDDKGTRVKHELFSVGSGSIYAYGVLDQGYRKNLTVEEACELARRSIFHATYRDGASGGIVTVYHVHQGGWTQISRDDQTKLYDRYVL

Homo sapiens = species on record: Homo sapiens; experiment: To identify inhibition of the IFN signalling (Jak-Stat) pathway via expression of an eGFP reporter gene under the control of an IFN-stimulated response element (ISRE) containing MxA promoter.; format: functional; settings: 30 µM
[7] = biological target: T4, Tyrosyl-tRNA synthetase, putative (Trypanosoma cruzi (strain CL Brener)) (UniProt Q4DSP6); experiment: Trypanosoma cruzi tyrosyl tRNA synthetase (TcYRS) _High Tyrosine SOP; format: functional; settings: 30 µM; further: in the data most compounds retested in dose-response had high values
T4 sequence (whole entry): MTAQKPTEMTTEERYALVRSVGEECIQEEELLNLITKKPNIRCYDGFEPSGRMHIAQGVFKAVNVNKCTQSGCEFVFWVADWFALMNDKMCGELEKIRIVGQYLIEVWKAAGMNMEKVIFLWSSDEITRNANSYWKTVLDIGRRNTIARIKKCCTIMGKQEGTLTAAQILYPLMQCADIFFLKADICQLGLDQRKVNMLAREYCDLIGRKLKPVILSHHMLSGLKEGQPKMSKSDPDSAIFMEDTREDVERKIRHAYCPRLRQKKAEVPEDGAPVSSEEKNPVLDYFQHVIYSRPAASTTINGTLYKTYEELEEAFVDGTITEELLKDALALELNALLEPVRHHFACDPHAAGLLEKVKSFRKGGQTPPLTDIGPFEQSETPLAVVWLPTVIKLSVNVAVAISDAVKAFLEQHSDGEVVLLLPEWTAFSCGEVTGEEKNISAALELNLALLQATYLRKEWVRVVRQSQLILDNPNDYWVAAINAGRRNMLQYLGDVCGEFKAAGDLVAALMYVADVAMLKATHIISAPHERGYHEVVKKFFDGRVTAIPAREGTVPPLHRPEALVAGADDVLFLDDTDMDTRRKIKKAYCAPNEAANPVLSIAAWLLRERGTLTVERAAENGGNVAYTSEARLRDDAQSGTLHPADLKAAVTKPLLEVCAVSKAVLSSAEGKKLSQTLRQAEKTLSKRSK

[8] = biological target: T4, Tyrosyl-tRNA synthetase, putative (Trypanosoma cruzi (strain CL Brener)); experiment: Trypanosoma cruzi tyrosyl tRNA synthetase (TcYRS) SOP; format: functional; settings: 30 µM
[9] = biological target: Chromo domain-containing protein 1 (Saccharomyces cerevisiae (strain ATCC 204508 / S288c) (Baker's yeast)) (UniProt P32657); experiment: ScCHD-1 Enzyme Inhibition Assay; format: functional; settings: 30 µM; further: in the data most compounds retested in dose-response had high values
Sequence of Chromo domain-containing protein 1 (Saccharomyces cerevisiae (strain ATCC 204508 / S288c) (Baker's yeast)) (P32657 whole entry, the tested form may be a part): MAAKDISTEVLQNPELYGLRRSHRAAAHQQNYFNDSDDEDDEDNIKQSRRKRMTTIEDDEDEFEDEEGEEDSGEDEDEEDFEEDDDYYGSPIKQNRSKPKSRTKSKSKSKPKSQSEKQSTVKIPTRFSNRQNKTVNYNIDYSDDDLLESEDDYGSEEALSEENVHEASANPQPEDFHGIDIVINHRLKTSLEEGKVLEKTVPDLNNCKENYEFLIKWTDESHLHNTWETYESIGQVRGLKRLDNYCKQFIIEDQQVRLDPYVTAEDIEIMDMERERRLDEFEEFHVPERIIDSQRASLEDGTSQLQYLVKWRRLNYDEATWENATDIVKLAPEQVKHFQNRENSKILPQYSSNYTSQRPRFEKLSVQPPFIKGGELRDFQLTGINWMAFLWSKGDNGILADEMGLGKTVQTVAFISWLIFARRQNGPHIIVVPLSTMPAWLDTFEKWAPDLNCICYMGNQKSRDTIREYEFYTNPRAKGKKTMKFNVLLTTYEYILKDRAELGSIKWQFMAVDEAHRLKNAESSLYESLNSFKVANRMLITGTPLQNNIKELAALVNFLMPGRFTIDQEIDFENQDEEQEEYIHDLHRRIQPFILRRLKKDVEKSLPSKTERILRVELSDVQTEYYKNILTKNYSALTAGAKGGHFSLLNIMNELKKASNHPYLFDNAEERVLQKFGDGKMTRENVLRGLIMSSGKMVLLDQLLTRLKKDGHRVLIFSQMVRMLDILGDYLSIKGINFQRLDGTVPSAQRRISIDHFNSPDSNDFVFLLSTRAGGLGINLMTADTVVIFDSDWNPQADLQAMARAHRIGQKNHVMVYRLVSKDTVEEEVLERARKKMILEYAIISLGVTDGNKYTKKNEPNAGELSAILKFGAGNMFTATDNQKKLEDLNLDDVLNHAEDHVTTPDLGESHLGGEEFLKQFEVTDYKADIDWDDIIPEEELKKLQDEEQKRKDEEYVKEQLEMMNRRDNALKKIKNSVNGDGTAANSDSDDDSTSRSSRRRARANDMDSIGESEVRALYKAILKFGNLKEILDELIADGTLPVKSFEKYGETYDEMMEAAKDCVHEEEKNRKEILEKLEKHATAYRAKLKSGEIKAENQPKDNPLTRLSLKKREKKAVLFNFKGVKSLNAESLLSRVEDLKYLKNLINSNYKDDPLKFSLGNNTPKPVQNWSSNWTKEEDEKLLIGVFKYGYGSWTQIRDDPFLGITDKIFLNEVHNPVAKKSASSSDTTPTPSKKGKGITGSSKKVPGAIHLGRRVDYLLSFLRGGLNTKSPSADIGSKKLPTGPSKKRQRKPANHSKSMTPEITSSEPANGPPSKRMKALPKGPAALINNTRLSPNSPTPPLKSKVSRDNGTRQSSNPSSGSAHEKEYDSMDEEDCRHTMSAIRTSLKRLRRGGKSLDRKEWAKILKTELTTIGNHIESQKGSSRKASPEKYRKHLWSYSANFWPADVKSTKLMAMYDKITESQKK

Sequence of Protein translocase subunit SecA (Escherichia coli (strain K12)) (P10408 whole entry): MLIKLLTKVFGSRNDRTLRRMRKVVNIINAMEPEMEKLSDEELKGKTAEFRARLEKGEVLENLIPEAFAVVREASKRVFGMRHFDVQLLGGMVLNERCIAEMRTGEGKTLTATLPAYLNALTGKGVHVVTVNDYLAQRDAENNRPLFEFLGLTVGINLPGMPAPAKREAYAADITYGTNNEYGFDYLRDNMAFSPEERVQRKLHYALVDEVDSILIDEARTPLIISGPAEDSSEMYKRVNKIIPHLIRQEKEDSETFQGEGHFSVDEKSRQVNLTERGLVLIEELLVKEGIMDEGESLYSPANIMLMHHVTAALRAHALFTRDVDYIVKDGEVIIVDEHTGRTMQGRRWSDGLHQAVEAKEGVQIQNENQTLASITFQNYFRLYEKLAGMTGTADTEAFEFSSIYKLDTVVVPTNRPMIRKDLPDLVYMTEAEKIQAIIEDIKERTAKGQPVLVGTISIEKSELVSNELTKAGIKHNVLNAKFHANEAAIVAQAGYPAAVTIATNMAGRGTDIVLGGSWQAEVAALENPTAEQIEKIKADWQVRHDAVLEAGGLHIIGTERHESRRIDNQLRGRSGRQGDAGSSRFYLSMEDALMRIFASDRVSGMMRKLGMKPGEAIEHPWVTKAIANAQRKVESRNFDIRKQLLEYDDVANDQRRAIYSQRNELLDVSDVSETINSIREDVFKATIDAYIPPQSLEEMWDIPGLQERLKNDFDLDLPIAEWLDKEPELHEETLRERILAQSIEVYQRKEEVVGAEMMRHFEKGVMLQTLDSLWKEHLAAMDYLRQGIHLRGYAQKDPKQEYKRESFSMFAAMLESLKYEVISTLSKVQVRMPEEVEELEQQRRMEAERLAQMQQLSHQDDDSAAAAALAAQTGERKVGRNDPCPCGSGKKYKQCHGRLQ
Sequence of Sialic acid-binding Ig-like lectin 9 (Homo sapiens) (Q9Y336 whole entry): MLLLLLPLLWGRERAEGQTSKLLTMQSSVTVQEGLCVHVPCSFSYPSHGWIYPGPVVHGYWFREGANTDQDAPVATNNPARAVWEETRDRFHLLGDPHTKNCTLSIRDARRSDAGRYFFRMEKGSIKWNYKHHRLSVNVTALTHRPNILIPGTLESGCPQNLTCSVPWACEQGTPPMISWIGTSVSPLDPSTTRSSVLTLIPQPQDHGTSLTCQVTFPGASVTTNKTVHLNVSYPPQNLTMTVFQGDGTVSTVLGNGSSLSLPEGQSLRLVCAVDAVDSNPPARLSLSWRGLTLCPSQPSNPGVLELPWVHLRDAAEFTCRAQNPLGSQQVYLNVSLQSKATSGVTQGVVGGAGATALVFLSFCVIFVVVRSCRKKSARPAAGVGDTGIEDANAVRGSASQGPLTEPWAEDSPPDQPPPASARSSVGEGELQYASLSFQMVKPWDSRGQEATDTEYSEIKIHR

| Structure (SMILES) | Percent Effect [1] | Percent Effect [2] | Percent Effect [3] | Percent Effect [4] | Percent Effect (Trypanosoma cruzi) | Percent Effect [5] | Percent Effect [6] | Percent Effect (Homo sapiens) | Percent Effect [7] | Percent Effect [8] | Percent Effect [9] |
| --- | --- | --- | --- | --- | --- | --- | --- | --- | --- | --- | --- |
| CS(=O)(=O)NCCNC(=O)C1(c2cccc(Cl)c2)CC1 | -0.857% | 9.72% | -4.76% | 1.31% | 1.07% | 20.8% | 10.9% | -17.9% | 3.16% | 7.69% | -4.91% |
| CCC(=O)N1CCc2nc3cc(OC)c(OC)cc3c(=O)n2CC1 | -8.64% | 9.46% | -6.48% | 12.5% | 5.34% | -1.62% | 8.58% | 6.53% | 2.15% | 11.7% | -28.2% |
| CSCc1nc(C(C)(C)NC(=O)OC(C)(C)C)no1 | -2.5% | 2.67% | -2.2% | 1.89% | 7.3% | -2.08% | 9.07% | -12.6% | -0.546% | 1.24% | 107% |
| O=C(O)[C@]12CCCN(Cc3ccncc3)[C@@H]1CCN(c1cnccn1)C2 | -3.31% | 2.67% | -1.2% | -3.96% | -6.91% | -0.521% | 21.6% | 22% | -0.546% | 1.24% | -6.37% |
| Cc1cnn(CCNCc2ccc(F)cc2Cl)c1 | -3.52% | 8.11% | -1.08% | 10.9% | -1.02% | 0.554% | 10.9% | -9.92% | 1.98% | 13.4% | 1.6% |
| c1ncn(CC2CN(Cc3csc(C4CCCC4)n3)CCO2)n1 (configuration not stated) | -7.65% | 15.8% | -7.05% | 15.7% | 3.46% | -1.44% | -2.79% | 2.48% | 4.43% | 23.5% | -9.07% |
| CCN(Cc1ccc2c(c1)OCCO2)S(=O)(=O)N(C)C(C)C | -5.7% | 7.79% | 3.89% | 16% | 5.99% | 0.356% | 3.38% | 9.12% | 0% | 14.6% | -6.79% |
| CCC(C)N(C)S(=O)(=O)c1ccc(CCNC(C)=O)s1 (configuration not stated) | -1.87% | -4.17% | -4.26% | -5.04% | -2.62% | 0.442% | 8.77% | 10.4% | -3.16% | -5.13% | 5.31% |
| CC1CCCN(Cc2csc(-c3ncccn3)n2)CC1 (configuration not stated) | -3.33% | -16.2% | -12.5% | 18.6% | 8.26% | -1.66% | 20.5% | 29.2% | 13.9% | 15.8% | 2.62% |
| N#CCCN(CCC#N)C(=O)CN1CCCC1Cc1cccc(F)c1 (configuration not stated) | -3.46% | 0% | -6.01% | -7.53% | 3.32% | 1.25% | 24.6% | -17.1% | 7.92% | 8.54% | 0.083% |
| CC(Cn1cccn1)NC(=O)CCc1ccc(S(N)(=O)=O)cc1 (configuration not stated) | -7.11% | 18.2% | -0.578% | 3.31% | 6.37% | -2.74% | 7.03% | 11% | 6.67% | 23.5% | -9.46% |
| Cc1cc(CN(C)C(=O)NC2CCCN(c3ncccn3)C2)no1 (configuration not stated) | -1.33% | 5.26% | 1.46% | 4.34% | 3.01% | -1.92% | 2.34% | -2.99% | 9.31% | 21.9% | -10.3% |
| Cc1noc(C)c1CN1CCN(CC2CC2)c2ncccc2C1 | -0.988% | 5.33% | -0.194% | -3.6% | -5.71% | 3.5% | 4.49% | 23% | 4.25% | 8.97% | -3.22% |
| CC(NC(=O)CCCOc1ccccc1Cl)c1ccncc1 (configuration not stated) | -5.33% | 0% | 2.41% | 0.805% | -8.42% | -2.27% | 6.39% | 27.7% | -2.15% | 2.5% | 110% |
| CN1CCN(C(=O)c2nc3c(o2)CN(C(=O)c2cccnc2)C3)CC1 | -2.08% | 0% | -4.16% | 2.81% | -1.28% | -5.52% | 14% | 2.22% | 1.07% | 8.64% | 1.76% |
| Cn1nc(C2CCCN(Cc3cccc(F)c3)C2)c2nccnc21 (configuration not stated) | -3.38% | 9.46% | 9.97% | 14.6% | 6.13% | -1.62% | 9.05% | 13.8% | 2.15% | 16.9% | -15.8% |
| CNC(=O)Cn1cc(C#N)c(=O)c2cc(Br)ccc21 | -5.47% | 13.3% | -4.43% | 16.9% | 7.3% | 7.29% | 15.2% | 9.36% | 3.83% | 13.6% | 38.7% |
| Cc1cc(C)n(CC2CCCN2CC(=O)NC2CCOCC2)n1 (configuration not stated) | -8.59% | 10.4% | 1.94% | 3.84% | -3.93% | 2.13% | 3.21% | -10% | 1.94% | 9.76% | -3.99% |
| CCn1cc(N)c(C(=O)NCc2cnn(C)c2)n1 | -3.38% | 5.2% | 2.98% | 0.256% | -1.48% | -8.28% | 9.48% | -5.92% | 6.45% | 11.1% | 1.02% |
| CN(C)C(=O)NC1COC2(CCN(C(=O)Nc3ccccc3)CC2)C1 (configuration not stated) | 5.37% | 18.7% | 1.41% | -7.63% | -3.54% | 0.699% | 8.72% | 3.6% | -1.06% | 6.41% | 2.03% |
| Cc1cccc(OCCC(=O)N(C)CCNS(C)(=O)=O)c1C | -2.9% | 5.26% | 8.08% | 6.9% | -4.58% | -2.37% | 7.96% | 3.29% | 2.13% | 13% | -5.08% |
| Cc1cc(CC(=O)NCc2ccnc(OCC(F)(F)F)c2)no1 | -9.52% | -5.26% | 3.73% | -4.53% | -6.2% | -0.766% | 2.84% | 30.8% | 0.49% | 0% | -5.08% |
